Screening results as filed in PubChem.
CtBP-E1A inh – qHTS Assay for Inhibitors of the CtBP/E1A Interaction; CtBP / adenovirus E1A interaction (AlphaScreen); AlphaScreen GST-E1A/His-CtBP binding, 1536-well; active compounds read low; activity change, % (no concentration beside the values); 340,000 compounds, 0.49% hits; in the data active means activity change below about -65%; inconclusive means mostly about -30% to -63%; further: on the % scale 0 is the no-effect control and ±100 the full control effect
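Protein mix (5X: 125 nM each GST-E1A, His-CtBP) was incubated with pinned compound 2 h at 37 deg C in dark, in 50 mM Tris pH 8.0 buffer with 300 mM NaCl. Glutathione donor and nickel acceptor beads followed; AlphaScreen signal read after 1 h.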
CBFb RUNX1 block – qHTS Assay for Compounds Blocking the Interaction Between CBF-beta and RUNX1 for the Treatment of Acute Myeloid Leukemia | 230,000 tested, under 10 active | AID 1477, 2009 | Potency, µM (top dose mostly 59.8 µM), for inactives: top-dose activity, negative = inhibition, actives largely listed as inhibitors | Runt-related transcription factor 1 (Homo sapiens) + Core-binding factor subunit beta … | AlphaScreen CBFb-His/RUNX1-biotin binding, biochemical; further: % of control where 0% means no effect
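Room-temperature protein-protein interaction test with 30 nM each of His-tagged CBF-beta and biotinylated RUNX1, 15 min with compound, then 90 min with nickel plus streptavidin beads. Signal read in AlphaScreen mode.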
VP16 counter – VP16 counterscreen qHTS for inhibitors of ROR gamma transcriptional activity; AID 2546, 2010; Potency, µM (titrated, usually from 53.6 µM), for inactives: at the highest dose activity, negative = inhibition, actives largely listed as inhibitors; 310,000 compounds, 3.5% hits; Drosophila S2 Gal4-VP16 UAS-luciferase, luminescence, 20 h;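 further: Gal4-VP16 expression switched on by copper sulfate through the metallothionein promoter; potency means the concentration at half of the fitted maximal effect; on the % scale 0 is the no-effect control and ±100 the full control effect; nearly all actives have a fitted effect of over 50% in size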
RORg inh – qHTS for inhibitors of ROR gamma transcriptional activity; Drosophila S2 Gal4-RORgamma UAS-luciferase reporter, 20 h; Potency, µM (top dose mostly 53.6 µM), for the others: top-dose activity change, negative = inhibition, most hits filed as inhibitors; 310,000 compounds, 5.4% hits; AID 2551, 2010; further: potency means the concentration at half of the fitted maximal effect; on the % scale 0 is the no-effect control and ±100 the full control effect; nearly all actives have a fitted effect of over 60% in size
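In this cell-based reporter format, copper sulfate (700 uM final) drives Gal4–ROR gamma fusion expression from a metallothionein promoter in Drosophila Schneider cells; compounds preincubated 1 hr, reporter read after 20 hr at ambient temperature.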
MBNL1-CUG inh – qHTS Assay for Inhibitors of MBNL1-poly(CUG) RNA binding. Muscleblind-like protein 1 (Homo sapiens), Q9NR56. AID 2675, 2010. Potency, µM (doses to about 57.5 µM), without a hit: at the top dose activity change, negative = inhibition, most hits filed as inhibitors. 280,000 compounds, 0.036% hits. TR-FRET MBNL1-His/biotin-(CUG)12 binding, 665/545 ratio; active means well fitted inhibition curve with a large enough effect in the signal ratio, with a control signal flat, not every such curve was filed as active; inconclusive means small, poorly fitted or top-dose-only effect, or effect the other way, or a change in a side signal; inactive means no such curve, though single readings can be large or run the other way; the % refers to the signal ratio; further: potency means the concentration at half of the fitted maximal effect; on the % scale 0 is the no-effect control and ±100 the full control effect
Target sequence (Q9NR56 whole entry, looked up): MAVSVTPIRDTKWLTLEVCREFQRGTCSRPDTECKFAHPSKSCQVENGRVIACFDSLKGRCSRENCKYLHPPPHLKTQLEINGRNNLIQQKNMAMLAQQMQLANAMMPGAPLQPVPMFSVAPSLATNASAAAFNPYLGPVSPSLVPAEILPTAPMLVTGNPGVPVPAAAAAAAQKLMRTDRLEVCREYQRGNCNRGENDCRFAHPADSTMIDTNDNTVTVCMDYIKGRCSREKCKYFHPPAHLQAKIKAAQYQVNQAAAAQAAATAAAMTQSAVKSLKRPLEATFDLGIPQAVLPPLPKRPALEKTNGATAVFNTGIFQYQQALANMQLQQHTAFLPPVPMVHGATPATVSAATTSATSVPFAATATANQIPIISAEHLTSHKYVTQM
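His-tagged MBNL1 binding to biotinylated (CUG)12 RNA was measured by TR-FRET using terbium anti-His antibody (0.055 ng/ul final) and streptavidin-XL665 (5 nM final). Compounds were titrated 92 nM to 58 uM; 60 min at room temperature.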
Six1-Eya2 inh – qHTS Assay for Inhibitors of the Six1/Eya2 Interaction | AlphaScreen GST-Six1/His-Eya2 binding, biochemical; active compounds read low | activity change, % (test concentration not listed) | 360,000 compounds, 0.56% hits | AID 651725, 2012; in the data active means activity change below about -65%; inconclusive means mostly about -30% to -63%; further: on the % scale 0 is the no-effect control and ±100 the full control effect
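GST-Six1 + His-Eya2 (5X stock: 250/500 nM); Tris pH 8.0, 300 mM NaCl, 0.05% BSA, 0.02% Tween 20; GSH donor/Ni acceptor beads; 1 h 37 °C dark; AlphaScreen readout.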
Active calls of the source: *; ? = inconclusive; · = not tested or not shown; [ ] = another dose, or the depositor's remark. Hits are enriched below; roughly 5.5% of the tested compounds scored in any of these assays. Unless noted, the call rests on the fitted dose curve; in most records, active means well fitted curve in the direction sought with a large enough effect; inconclusive means small, poorly fitted or top-dose-only effect, or another doubt; inactive means no such curve, though single readings can be large; an effect the other way counts as inactive or inconclusive.

SMILES | CtBP-E1A inh | CBFb RUNX1 block | VP16 counter | RORg inh | MBNL1-CUG inh | Six1-Eya2 inh
CN=c1scc(C)n1/N=C/c1cc(Br)c(O)c(Br)c1 | 37 | -5% | 0% | 4% | 7% | 7
N[C@](CC1c2ccccc2Oc2ccccc21)(C(=O)O)[C@H]1C[C@@H]1C(=O)O | · | 11% | · | · | · | ·
CCCCCCCCCC(=O)NNC(=O)c1c(O)c2ccccc2n(CC)c1=O | 2 | 8% | 0% | -11% | 4% | 2
Cc1c(C(=O)N/N=C/c2ccc(Cl)cc2)[nH]c2ccc(Cl)cc12 | · | 3% | 11µM* | 11µM* | -4% | -4
COc1ccc(C(=O)O/N=C(\N)Cc2ccc(Cl)c(Cl)c2)cc1OC | -16 | 5% | 6.3µM* | ? | -17% | -6
CCOc1ccccc1NC(=O)C1CCCN(S(=O)(=O)c2ccc3c(c2)CCCN3C(C)=O)C1 (configuration not stated) | 2 | · | · | · | · | -8
O=C(NC(=S)Nc1ccc(NC(=O)c2cccs2)cc1)c1cc2ccccc2o1 | -2 | 6% | 7.9µM* | 7.1µM* | · | 8
COc1ccc(NCC(=O)N/N=C/c2ccc3c(c2)OCCO3)cc1 | -24 | -24% | -6% | 0.13µM* | · | -16
CN(CC(=O)Nc1ccccc1Br)C(=O)c1ccc(-c2ccc(Cl)cc2)o1 | 0 | · | 5.6µM* | ? | 0% | 6
CSc1ccc(NC(=O)C2(C)CCN2C(=O)c2cc(C)n(C)n2)cc1 (configuration not stated) | 0 | · | · | · | · | 2
Cc1ccc(C(C)C)c(OCc2ccc(C(=O)N/N=C/c3ccc(O)cc3O)cc2)c1 | 2 | -13% | 7.1µM* | 6.3µM* | -3% | -6
O=C(Nc1ccccc1N1CCCCC1)c1cccs1 | 9 | 23% | -2% | -31% | -8% | 14
COc1ccc(NS(=O)(=O)c2ccc(-n3cnnn3)cc2)cc1OC | · | · | 10µM* | -5% | -3% | -1
OCCCNc1cc(-c2ccnc(Nc3cccc(Cl)c3)n2)ccn1 | -12 | 13% | 1µM* | 1.8µM* | -4% | -9
CCc1cccc2c(C(=O)CCl)c[nH]c12 | 2 | 4% | 14µM* | ? | 1% | 1
Fc1cccc(Cc2c(C3CCCCC3)nc3ccc(Cl)cn23)c1 | 2 | · | · | · | · | 1
O=C(NC(=S)NCCC1=CCCCC1)c1cccnc1 | -8 | -5% | ? | 4µM* | 4% | -6
C=CCN1C=C/C(=C\C=C(C#N)C#N)c2ccccc21 | -79* | -5% | -25% | -2%[10 µM] | · | ?
O=C(/C=C\c1ccco1)Nc1nc(-c2ccccc2)cs1 | -14 | -6% | -19% | ? | · | 5
S=c1[nH]nc(-c2cc(-c3ccco3)[nH]n2)n1-c1cccc2ccccc12 | -25 | -10% | -2% | 24% | 2% | -28
O=C(NC(=S)Nc1ccc(C(F)(F)F)cc1)c1csnn1 | -10 | -27% | ? | 7.9µM* | -4% | -8
Cc1ccc(-c2nc3cc(N)ccc3o2)c(C)c1 | 8 | 6% | -23% | 11µM* | 8% | 1
CC[C@]1(O)C[C@@H]2CN(CCc3c([nH]c4ccccc34)[C@@](C(=O)OC)(c3cc4c(cc3OC)N(C)C3[C@]45CCN4CC=C[C@](CC)(C45)[C@@H](OC(C)=O)[C@]3(O)C(=O)OC)C2)C1 (some centres not stated) | · | 12% | · | · | · | ·
O=C(c1cc(-c2ccc(Br)cc2)on1)N1CCc2ccccc2C1 | -9 | · | -5% | 25% | -7% | 15
O=C(O)CCCN1C(=O)/C(=C\c2ccco2)SC1=S | -5 | ? | 1.3µM* | 4µM* | ? | ?
SMILES | CtBP-E1A inh | CBFb RUNX1 block | VP16 counter | RORg inh | MBNL1-CUG inh | Six1-Eya2 inh
O=C(NNc1c2ccccc2nc2ccccc12)c1cccc(O)c1 | -77* | -27% | -27% | -7% | ? | -65*
COC(=O)CCSCc1cn2cc(Cl)ccc2n1 | -3 | 1% | ? | 6.3µM* | -22% | 1
COC(=O)c1c[nH]c(=S)n1Cc1ccccc1 | 3 | · | · | · | · | -3
CC1CCCN(c2ccc3nc4ccccc4c(=O)n3n2)C1 (configuration not stated) | 15 | 3% | 4.5µM* | 8.9µM* | ? | -67*
Cc1ccc(CNc2nc(C)nc3sc4c(c23)CCC4)cc1 | 1 | 1% | -28% | -16% | -3% | -3
COc1cccc(OC)c1OCCCCCc1c(C)n[nH]c1C | -7 | 2% | -5% | ? | -6% | 0
CN(C)S(=O)(=O)c1ccc(C(=O)NCCN2C(=O)S/C(=C\c3cccnc3)C2=O)cc1 | 0 | 6% | 2% | -6% | 19% | 20
COC(=O)CSCC(=O)Nc1nnc(-c2ccccc2C)s1 | · | 2% | ? | ? | 5% | -4
COc1c(/C=N/Nc2ccc([N+](=O)[O-])cc2[N+](=O)[O-])c(C)nn1-c1ccccc1 | 8 | -1% | -4% | -1% | -1% | -5
COc1ccc(C(=O)Nn2c(SCC(=O)NCc3ccco3)nc3ccccc3c2=O)cc1 | ? | -2% | 8.9µM* | 10µM* | -2% | ?
CCCC(=O)Nc1ccc(Cl)c(NC(=S)NC(=O)C(C)C)c1 | 0 | 4% | -9% | -43% | -1% | 5
c1ccc(OCCn2cnc3ccccc32)cc1 | -1 | 14% | 3%[0.365 µM] | 8% | 4% | -1
COCCNC(=O)NC12CC3CC(CC(C3)C1)C2 | · | 18% | -15% | 0% | 1% | -1
CN(C)S(=O)(=O)c1ccc(C(=O)NCc2nnc(SCC(=O)N3CCCC3)o2)cc1 | 10 | · | 2% | -6% | -7% | 6
CC(=O)/C=C/c1ccc2ccccc2n1 | 0 | 3% | ? | 10µM* | -3% | 2
